Assay outcomes (PubChem)
PAFAH2 FP inh – inhibitors of human PAFAH2; Q99487; recombinant PAFAH2, FP-rhodamine activity probe, fluorescence polarization; inhibition, % at 3.39 µM; actives 0.99% (n = 340,000); AID 492956;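 active = inhibition above the mean over all tested compounds plus 3 SD, cut at about 30% in these data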;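 note: inhibitors block probe labeling of enzyme so polarization drops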
Fh CTSL1 inh – blocks F. hepatica cathepsin L1 in PFM18AAP counter-screen | recombinant F. hepatica cathepsin L1, Z-Leu-Arg-MCA fluorescence | inhibition, % at 5.96 µM | actives 0.49% (n = 300,000);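 active = inhibition above the mean of all tested compounds plus 3 SD, set per screening campaign, cut at about 17% in these data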
PAFAH1B2 FP inh – blocks human PAF acetylhydrolase 1b catalytic subunit 2 | P68402 | inhibition, % at 3.39 µM | AID 492953 | actives 1.2% (n = 340,000) | recombinant PAFAH1B2, FP-rhodamine activity probe, fluorescence polarization;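 active = inhibition above the mean of all tested compounds plus 3 SD, cut at about 24% in these data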
PAFAH1B3 inh – blocks human PAF acetylhydrolase 1B catalytic subunit 3; Q15102; inhibition, % at 3.39 µM; actives 0.28% (n = 340,000); recombinant PAFAH1B3, FP-rhodamine probe, fluorescence polarization;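 active = inhibition above the screen-wide average of all tested compounds plus 3 SD, cut at about 25% in these data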
pPAFAH FP inh – pPAFAH (human) enzyme inhibition; AID 463082; Q13093; inhibition, % at 3.39 µM; recombinant pPAFAH, FP-rhodamine probe fluorescence polarization; actives 1.5% (n = 330,000);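 active = inhibition above the mean inhibition across the screen plus 3 SD, cut at about 25% in these data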;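 note: inhibitors block binding of the rhodamine activity-based probe so polarization drops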
PP5 inh – blocks human protein phosphatase 5 activity. P53041. purified PP5c, OMFP substrate fluorescence. inhibition, % at 6.7 µM. actives 0.18% (n = 320,000);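 active = inhibition above the campaign's mean inhibition across all tested compounds plus 3 SD, cut at about 9.5% in these data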
PP5 inh confirm – confirmation of human PP5 phosphatase inhibitors | inhibition, % at 6.7 µM | shares compounds with PP5 inh | Purified PP5, fluorogenic phosphatase substrate, fluorescence | actives 22% (n = 460) | AID 2331; in the data active = inhibition above about 9.5%
PP1 inh counter – inhibits human PP1 phosphatase in PP5 counter-screen. PP1 enzyme, fluorescent phosphatase substrate. AID 2355. shares compounds with PP5 inh. actives 4% (n = 460). inhibition, % at 6.7 µM; in the data active = inhibition above about 16%
Target sequence (P62136 whole entry, looked up): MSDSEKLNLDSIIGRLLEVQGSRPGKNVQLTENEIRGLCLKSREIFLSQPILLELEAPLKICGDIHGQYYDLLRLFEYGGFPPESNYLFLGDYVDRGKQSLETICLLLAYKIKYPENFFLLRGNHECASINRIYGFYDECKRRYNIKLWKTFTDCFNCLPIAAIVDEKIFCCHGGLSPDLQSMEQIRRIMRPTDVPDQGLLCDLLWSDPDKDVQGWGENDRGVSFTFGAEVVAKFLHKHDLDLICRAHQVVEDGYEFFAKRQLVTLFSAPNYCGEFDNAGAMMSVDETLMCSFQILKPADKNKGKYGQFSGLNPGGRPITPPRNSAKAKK
Hits are given with their value; – = inactive; · = not tested or not shown. An excerpt weighted towards active compounds, which were near 3% of everything screened.

SMILES	PAFAH2 FP inh	Fh CTSL1 inh	PAFAH1B2 FP inh	PAFAH1B3 inh	pPAFAH FP inh	PP5 inh	PP5 inh confirm	PP1 inh counter
COc1ccc(C(=O)Nc2ccc(S(=O)(=O)N3CCCCC3C)cc2)c(OC)c1OC (configuration not stated)	–	–	–	–	–	11	–	–
Cc1ccc(S(=O)(=O)Nc2ccc(NC(=O)Nc3cccc(C(F)(F)F)c3)cc2)cc1	–	–	–	–	–	11	–	–
CCOC(=O)C1CCCN(CC(O)COc2ccc(OC)cc2C(C)(C)C)C1 (configuration not stated)	–	–	–	–	–	11	–	–
CCCCCCOc1ccc(C(=O)n2cnc(N)n2)cc1	–	–	–	–	–	12.1	–	–
O=C(O)C1C(c2ccccc2)c2ccccc2C(O)C1CO (configuration not stated)	–	·	–	–	·	·	·	·
O=C(c1cccc(C(F)(F)F)c1)N1CCC(O)(CS(=O)(=O)Cc2ccccc2Cl)CC1	–	–	–	–	–	11	–	–
Cc1oc2ccc(OCc3cccc(Cl)c3)cc2c1C(=O)O	–	·	–	–	·	·	·	·
O=C(NC1CC1)c1cccc(NC(=O)C2CCCCC2)c1	–	·	–	–	·	·	·	·
CCc1ccc(C2=NN(c3ccc(S(N)(=O)=O)cc3)C(c3ccc(F)cc3)C2)cc1 (configuration not stated)	–	–	–	–	–	12	–	–
Cc1ccccc1NC1=C/C(=N\S(=O)(=O)c2cccs2)c2ccccc2C1=O	40	94	25	64	–	15	51	–
Nc1ncc(Br)cc1S(=O)(=O)Nc1cc(C(F)(F)F)cc(C(F)(F)F)c1	–	–	26.0	–	–	9.6	–	–
CCOC(=O)c1cc(-c2ccccc2)nc2c(O)cccc12	–	·	–	–	·	·	·	·
CC(=O)Nc1ccc(NC2=C/C(=N/S(=O)(=O)c3cccs3)c3ccccc3C2=O)cc1	·	102	·	·	31	14	32	–
CCOc1ccc(NC(C)c2cc(Cl)ccc2O)cc1 (configuration not stated)	–	–	–	–	–	–	·	·
CC1Cc2ccccc2N1S(=O)(=O)c1cccc(C(=O)NC2CC2)c1 (configuration not stated)	–	–	–	–	–	–	·	·
O=C(O)c1ccc(S(=O)(=O)/N=C2\C=C(Nc3ccccc3F)C(=O)c3ccccc32)cc1	72	80	58	61	–	9.6	42	–
CC(=O)Nc1nonc1NC(C)=O	–	–	–	–	–	–	·	·
O=C1C(Nc2ccccc2)=C(N2CCCCC2)C(=O)c2ccccc21	36.8	49.5	–	59.6	–	10.5	32.7	–
CCC1(c2ccccc2)NC(=O)N(CC(=O)N2CC(=O)Nc3ccccc32)C1=O (configuration not stated)	–	·	–	–	–	–	·	·
Cc1ccc(C(=O)c2c3ccc([N+](=O)[O-])cc3[n+]([O-])n2CCCN)cc1	–	–	–	–	–	–	·	·
Cc1cc(C)n(C(=O)/C(C#N)=N\Nc2ccccc2[N+](=O)[O-])n1	–	–	–	–	–	–	·	·
CC(=O)Nc1ccc(S(=O)(=O)NC(C)CCc2ccccc2)cc1 (configuration not stated)	–	–	–	–	–	–	·	·
O=C(CS(=O)(=O)c1ccc(Cl)c(Cl)c1)Nc1ccccc1Cl	–	–	–	–	–	11.0	–	–
COc1cc(C2c3cc4c(cc3OC(NCCc3ccccc3)C2C)OCO4)cc(OC)c1OC (configuration not stated)	–	·	–	–	·	·	·	·
O=C(NCCOc1ccccc1)c1ccc2c(c1)S(=O)(=O)c1cc(Cl)ccc1C2=O	–	·	–	–	–	·	·	·
CC(C)(C)P(=O)(CO)c1ccccc1 (configuration not stated)	–	–	–	–	–	11	–	–
Nn1c(SCC(=O)Nc2cccnc2Cl)nnc1-c1ccccc1	–	·	–	–	–	–	·	·
